Results filed as inconclusive are left out. Activity calls are given as the source filed them. The calls were made as follows, unless noted: active = hit-call score of the fitted dose curve at least 0.9, where 1 is the maximum; inconclusive = response in the unintended direction; inactive = score below 0.9.
Columns and labels:
[1] = molecular target: Retinoic acid receptor RXR-alpha (Homo sapiens) (UniProt P19793); assay: ATG_RXRa_TRANS: Attagene TRANS-FACTORIAL HepG2 Assay for human Retinoid X Receptor alpha (RXRa) (AID 2283012)
Retinoic acid receptor RXR-alpha (Homo sapiens), sequence (P19793 whole entry, looked up, the tested form may be a part): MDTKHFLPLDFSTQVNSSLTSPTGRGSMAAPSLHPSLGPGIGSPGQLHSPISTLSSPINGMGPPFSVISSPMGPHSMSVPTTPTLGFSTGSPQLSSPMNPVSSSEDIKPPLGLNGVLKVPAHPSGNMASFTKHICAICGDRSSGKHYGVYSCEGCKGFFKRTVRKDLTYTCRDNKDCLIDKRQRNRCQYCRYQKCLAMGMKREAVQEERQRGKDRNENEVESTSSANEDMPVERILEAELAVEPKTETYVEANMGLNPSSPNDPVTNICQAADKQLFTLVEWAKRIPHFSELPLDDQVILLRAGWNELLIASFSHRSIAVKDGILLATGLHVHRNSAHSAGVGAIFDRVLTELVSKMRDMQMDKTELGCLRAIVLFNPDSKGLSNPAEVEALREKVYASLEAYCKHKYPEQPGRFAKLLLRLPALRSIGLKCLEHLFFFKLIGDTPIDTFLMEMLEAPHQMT
Outline: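 Transient transfection of human HepG2 with multiple GAL4-UAS reporter constructs; 24 h compound exposure; total RNA isolated, reverse-transcribed, PCR-amplified, 6-FAM labelled, HpaI-cut, resolved by capillary electrophoresis. Positive-direction fit versus DMSO.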

[2] = molecular target: human Retinoid X Receptor beta (RXRb), RXRB (gene 6257) (UniProt P28702); assay: ATG_RXRb_TRANS: Attagene TRANS-FACTORIAL HepG2 Assay for human Retinoid X Receptor beta (RXRb) (AID 2283013)
human Retinoid X Receptor beta (RXRb), RXRB (gene 6257), sequence (P28702 whole entry, looked up, the tested form may be a part): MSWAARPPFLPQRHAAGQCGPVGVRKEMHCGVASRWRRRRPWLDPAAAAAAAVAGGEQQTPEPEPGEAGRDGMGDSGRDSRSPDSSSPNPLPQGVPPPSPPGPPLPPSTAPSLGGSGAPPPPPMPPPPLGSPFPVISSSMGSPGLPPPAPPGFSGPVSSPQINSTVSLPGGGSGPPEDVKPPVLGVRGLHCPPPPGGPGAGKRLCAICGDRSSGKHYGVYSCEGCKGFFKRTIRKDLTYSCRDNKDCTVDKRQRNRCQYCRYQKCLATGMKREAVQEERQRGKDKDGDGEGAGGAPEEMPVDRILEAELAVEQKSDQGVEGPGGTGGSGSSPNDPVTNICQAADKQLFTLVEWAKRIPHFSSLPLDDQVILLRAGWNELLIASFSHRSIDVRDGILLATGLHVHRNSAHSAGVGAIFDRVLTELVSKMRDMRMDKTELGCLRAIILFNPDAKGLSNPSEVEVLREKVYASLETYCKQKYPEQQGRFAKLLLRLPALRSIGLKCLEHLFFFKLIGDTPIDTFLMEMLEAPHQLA
Outline: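 Transfect HepG2 with GAL4-UAS multi-reporter constructs (chimeric NR-Gal4, TRANS format); dose compound 24 h; isolate RNA, RT-PCR, FAM primer extension, HpaI digest; quantify by capillary electrophoresis; positive direction vs DMSO.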

[3] = molecular target: human Vitamin D Receptor (VDR), VDR (gene 7421) (UniProt P11473); assay: ATG_VDR_TRANS: Attagene TRANS-FACTORIAL HepG2 Assay for human Vitamin D Receptor (VDR) (AID 2283022)
human Vitamin D Receptor (VDR), VDR (gene 7421), sequence (P11473 whole entry, looked up, the tested form may be a part): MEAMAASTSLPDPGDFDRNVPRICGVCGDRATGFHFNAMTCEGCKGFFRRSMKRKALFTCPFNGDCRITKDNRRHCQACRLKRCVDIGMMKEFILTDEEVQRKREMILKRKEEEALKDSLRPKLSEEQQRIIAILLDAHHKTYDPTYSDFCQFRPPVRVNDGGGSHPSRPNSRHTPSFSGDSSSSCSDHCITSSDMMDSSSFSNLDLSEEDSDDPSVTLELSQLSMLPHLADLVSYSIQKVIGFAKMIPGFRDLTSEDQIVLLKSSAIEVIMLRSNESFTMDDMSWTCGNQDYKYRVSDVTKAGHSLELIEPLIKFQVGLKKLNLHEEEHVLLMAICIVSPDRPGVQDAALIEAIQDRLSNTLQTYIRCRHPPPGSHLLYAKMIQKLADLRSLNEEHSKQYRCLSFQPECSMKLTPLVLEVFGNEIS
Outline: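 Fluorescence of labelled reporter cDNA fragments, resolved by capillary electrophoresis, gives mRNA induction after 24 h treatment of HepG2 cells carrying transfected Gal4-fusion reporter units. Activity is fitted in the positive direction with DMSO as baseline.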

[4] = molecular target: human Thyroid Receptor alpha (THRa1), THRA (gene 7067) (UniProt P10827); assay: ATG_THRa1_TRANS: Attagene TRANS-FACTORIAL HepG2 Assay for human Thyroid Receptor alpha (THRa1) (AID 2283014)
human Thyroid Receptor alpha (THRa1), THRA (gene 7067), sequence (P10827 whole entry, looked up, the tested form may be a part): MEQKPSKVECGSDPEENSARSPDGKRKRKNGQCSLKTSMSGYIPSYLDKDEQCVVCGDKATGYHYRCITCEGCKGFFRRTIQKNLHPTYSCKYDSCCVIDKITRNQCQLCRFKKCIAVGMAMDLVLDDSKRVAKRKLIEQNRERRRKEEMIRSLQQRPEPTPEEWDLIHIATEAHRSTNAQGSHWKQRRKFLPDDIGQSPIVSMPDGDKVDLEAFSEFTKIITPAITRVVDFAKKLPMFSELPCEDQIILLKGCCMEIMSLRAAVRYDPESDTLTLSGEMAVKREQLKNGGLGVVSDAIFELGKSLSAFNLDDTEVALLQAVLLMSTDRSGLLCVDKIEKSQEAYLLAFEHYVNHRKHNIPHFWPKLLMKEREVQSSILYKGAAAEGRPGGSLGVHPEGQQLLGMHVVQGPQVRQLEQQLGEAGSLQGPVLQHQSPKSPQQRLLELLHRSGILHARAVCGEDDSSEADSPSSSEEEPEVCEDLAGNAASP
Outline: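 First, HepG2 cells receive multiple GAL4-UAS reporter units and the chimeric receptor. They are then dosed for 24 h, after which RNA is reverse-transcribed, amplified, labelled, HpaI-cut and sized by capillary electrophoresis; gain relative to DMSO is scored.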

[5] = read-out: E-selectin (Homo sapiens) (UniProt P16581); assay: BSK_3C_Eselectin: BioMAP Diversity Plus: 3C Assay for Eselectin Biomarker Activity (AID 2283015; active = hit-call score of the fitted dose curve at least 0.9, where 1 is the maximum; inactive = score below 0.9); conditions: primary human endothelial cells (HUVEC); actives raise or lower the signal
Outline: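 Human vascular endothelium from umbilical vein is exposed to test chemicals for 24 h. E-selectin levels are read by ELISA and compared with DMSO controls.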

[6] = read-out: Interleukin-1 alpha (IL1a), IL1A (gene 3552); assay: BSK_BE3C_IL1a: BioMAP Diversity Plus: BE3C Assay for Interleukin-1 alpha (IL1a) Biomarker Activity (AID 2283016; active = hit-call score of the fitted dose curve at least 0.9, where 1 is the maximum; inactive = score below 0.9); conditions: primary human bronchial epithelial cells; actives raise or lower the signal
Outline: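 BE3C primary human bronchial epithelium; cpd 24 h; IL-1a by ELISA; bidirectional fit vs DMSO; parallel SRB (0.1% SRB, 10% TCA fix, 560 nm) for cytotoxicity.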

[7] = read-out: Monocyte Chemoattractant Protein-1 (MCP1), CCL2 (gene 6347); assay: BSK_3C_MCP1: BioMAP Diversity Plus: 3C Assay for Monocyte Chemoattractant Protein-1 (MCP1) Biomarker Activity (AID 2283017; active = hit-call score of the fitted dose curve at least 0.9, where 1 is the maximum; inactive = score below 0.9); conditions: primary human endothelial cells (HUVEC); actives raise or lower the signal
Outline: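 Endothelial cells from human umbilical vein are dosed with chemical, cultured 24 h, then assayed for MCP-1 by ELISA; both increases and decreases are modelled against DMSO controls.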

[8] = read-out: Monocyte Chemoattractant Protein-1 (MCP1), CCL2 (gene 6347); assay: BSK_4H_MCP1: BioMAP Diversity Plus: 4H Assay for Monocyte Chemoattractant Protein-1 (MCP1) Biomarker Activity (AID 2283018; active = hit-call score of the fitted dose curve at least 0.9, where 1 is the maximum; inactive = score below 0.9); conditions: primary human endothelial cells (HUVEC); actives raise or lower the signal
Outline: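 ELISA read-out of MCP-1 from human vascular endothelial primary cells taken at 24 hours after compound exposure. Activity was fitted in both directions relative to DMSO, which served as negative control.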

[9] = read-out: Human Leukocyte Antigen - DR isotype (HLADR), HLA-DRA (gene 3122); assay: BSK_3C_HLADR: BioMAP Diversity Plus: 3C Assay for Human Leukocyte Antigen - DR isotype (HLADR) Biomarker Activity (AID 2283019; active = hit-call score of the fitted dose curve at least 0.9, where 1 is the maximum; inactive = score below 0.9); conditions: primary human endothelial cells (HUVEC); actives raise or lower the signal
Outline: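 Endothelial cells from human umbilical vein are treated with test chemical; after 24 h, HLA-DR levels are measured by ELISA. Data are fitted in both directions using DMSO as the baseline.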

[10] = read-out: Interleukin-8 (IL8), CXCL8 (gene 3576); assay: BSK_3C_IL8: BioMAP Diversity Plus: 3C Assay for Interleukin-8 (IL8) Biomarker Activity (AID 2283020; active = hit-call score of the fitted dose curve at least 0.9, where 1 is the maximum; inactive = score below 0.9); conditions: primary human endothelial cells (HUVEC); actives raise or lower the signal
Outline: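 ELISA read-out of IL-8 from human umbilical vein endothelium, measured 24 h after chemical dosing. Activity is expressed relative to DMSO negative control, with both increases and decreases fitted.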

[11] = read-out: Monokine induced gamma interferon (MIG), CXCL9 (gene 4283); assay: BSK_3C_MIG: BioMAP Diversity Plus: 3C Assay for Monokine induced gamma interferon (MIG) Biomarker Activity (AID 2283021; active = hit-call score of the fitted dose curve at least 0.9, where 1 is the maximum; inactive = score below 0.9;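 as to AC50: MIG protein level measured by immunoassay in the treated endothelial cultures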); conditions: primary human endothelial cells (HUVEC); actives raise or lower the signal
Outline: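 Read-out is ELISA detection of MIG on human umbilical vein endothelial cells, taken 24 h after dosing. Gain or loss of signal was scored relative to DMSO controls using bidirectional curve fitting.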

[12] = BSK_3C_SRB: Viability Assessment in the BioMAP Diversity Plus: 3C Assay (AID 2283023; active = hit-call score of the fitted dose curve at least 0.9, where 1 is the maximum; inactive = score below 0.9;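 also: fitted both ways against DMSO so a hit may be signal rise or drop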); conditions: primary human endothelial cells (HUVEC)
Outline: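 Cells were dosed with chemical, cultured 24 h, fixed with 10% TCA, stained with 0.1% SRB and read at 560 nm. Human umbilical vein endothelium was used; DMSO served as negative control and baseline.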

[13] = read-out: Matrix Metallopeptidase 1 (MMP1), MMP1 (gene 4312); assay: BSK_BE3C_MMP1: BioMAP Diversity Plus: BE3C Assay for Matrix Metallopeptidase 1 (MMP1) Biomarker Activity (AID 2283024; active = hit-call score of the fitted dose curve at least 0.9, where 1 is the maximum; inactive = score below 0.9); conditions: primary human bronchial epithelial cells; actives raise or lower the signal
Outline: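 Human bronchial epithelial cells (BE3C system) exposed to compound for 24 h; MMP1 then quantified by ELISA. Activity was fitted in both directions relative to DMSO.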

[14] = BSK_3C_Vis: BioMAP Diversity Plus: 3C Assay for Morphology Visualization (AID 2283025; active = hit-call score of the fitted dose curve at least 0.9, where 1 is the maximum; inactive = score below 0.9;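 also: light microscopy image of cell morphology used as background control; fitted both ways so gain or loss versus DMSO counts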); conditions: primary human endothelial cells (HUVEC)
Outline: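 Chemicals were added to primary human umbilical vein endothelium, cells were incubated 24 h, and morphology was then visualized by light microscopy. Gain or loss of signal was fitted bidirectionally relative to DMSO.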

[15] = read-out: Pselectin, SELP (gene 6403); assay: BSK_4H_Pselectin: BioMAP Diversity Plus: 4H Assay for Pselectin Biomarker Activity (AID 2283026; active = hit-call score of the fitted dose curve at least 0.9, where 1 is the maximum; inactive = score below 0.9); conditions: primary human endothelial cells (HUVEC); actives raise or lower the signal
Outline: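 ELISA read-out of P-selectin on human umbilical vein endothelium after 24 h of dosing. Values derive from bidirectional fitting relative to DMSO. Parallel SRB protein staining flagged overt cytotoxicity.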

[16] = BSK_4H_SRB: Viability Assessment in the BioMAP Diversity Plus: 4H Assay (AID 2283027; active = hit-call score of the fitted dose curve at least 0.9, where 1 is the maximum; inactive = score below 0.9;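 also: cells exposed to compound for 24 h before staining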;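 as to AC50: curves fitted both ways versus DMSO so AC50 may be loss or gain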); conditions: primary human endothelial cells (HUVEC)
Outline: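 Human umbilical vein endothelial cells, 24 h after chemical dosing; total protein measured by 0.1% sulforhodamine B staining after 10% TCA fixation, read at 560 nm. Bidirectional fitting against DMSO.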

[17] = BSK_BE3C_SRB: Viability Assessment in the BioMAP Diversity Plus: BE3C Assay (AID 2283028; active = hit-call score of the fitted dose curve at least 0.9, where 1 is the maximum; inactive = score below 0.9;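 as to AC50: fitted both ways so AC50 may mark signal gain or loss versus DMSO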); conditions: primary human bronchial epithelial cells
Outline: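 Overt cytotoxicity was assessed as total protein in confluent human primary bronchial epithelial cultures 24 h after chemical addition, using 0.1% sulforhodamine B staining read at 560 nm.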

[18] = read-out: Thrombomodulin, THBD (gene 7056); assay: BSK_3C_Thrombomodulin: BioMAP Diversity Plus: 3C Assay for Thrombomodulin Biomarker Activity (AID 2283029; active = hit-call score of the fitted dose curve at least 0.9, where 1 is the maximum; inactive = score below 0.9); conditions: primary human endothelial cells (HUVEC); actives raise or lower the signal
Outline: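 Read-out is ELISA of thrombomodulin on human umbilical vein endothelium 24 h after chemical dosing. Gain or loss of signal is scored relative to DMSO. Overt cytotoxicity is checked in parallel cultures by sulforhodamine B staining.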

[19] = read-out: Urokinase-type plasminogen activator receptor (uPAR), PLAUR (gene 5329); assay: BSK_4H_uPAR: BioMAP Diversity Plus: 4H Assay for Urokinase-type plasminogen activator receptor (uPAR) Biomarker Activity (AID 2283030; active = hit-call score of the fitted dose curve at least 0.9, where 1 is the maximum; inactive = score below 0.9); conditions: primary human endothelial cells (HUVEC); actives raise or lower the signal
Outline: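 Chemicals are dosed onto human vascular endothelial primary cells (umbilical vein). After 24 h, uPAR is read by ELISA. Gain or loss of signal is fitted relative to DMSO.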

[20] = read-out: Vascular endothelial growth factor receptor 2 (Homo sapiens) (UniProt P35968); assay: BSK_4H_VEGFRII: BioMAP Diversity Plus: 4H Assay for Vascular endothelial growth factor receptor 2 (VEGFR2) Biomarker Activity (AID 2283031; active = hit-call score of the fitted dose curve at least 0.9, where 1 is the maximum; inactive = score below 0.9;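 as to AC50: cell-surface VEGFR2 protein level quantified by ELISA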); conditions: primary human endothelial cells (HUVEC); actives raise or lower the signal
Outline: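 VEGFRII levels on human vascular endothelial primary cells were determined by ELISA at 24 hours post-dosing, with gain- or loss-of-signal fitted against DMSO controls.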

Measured: AC50

E-selectin (Homo sapiens), sequence (P16581 whole entry, looked up): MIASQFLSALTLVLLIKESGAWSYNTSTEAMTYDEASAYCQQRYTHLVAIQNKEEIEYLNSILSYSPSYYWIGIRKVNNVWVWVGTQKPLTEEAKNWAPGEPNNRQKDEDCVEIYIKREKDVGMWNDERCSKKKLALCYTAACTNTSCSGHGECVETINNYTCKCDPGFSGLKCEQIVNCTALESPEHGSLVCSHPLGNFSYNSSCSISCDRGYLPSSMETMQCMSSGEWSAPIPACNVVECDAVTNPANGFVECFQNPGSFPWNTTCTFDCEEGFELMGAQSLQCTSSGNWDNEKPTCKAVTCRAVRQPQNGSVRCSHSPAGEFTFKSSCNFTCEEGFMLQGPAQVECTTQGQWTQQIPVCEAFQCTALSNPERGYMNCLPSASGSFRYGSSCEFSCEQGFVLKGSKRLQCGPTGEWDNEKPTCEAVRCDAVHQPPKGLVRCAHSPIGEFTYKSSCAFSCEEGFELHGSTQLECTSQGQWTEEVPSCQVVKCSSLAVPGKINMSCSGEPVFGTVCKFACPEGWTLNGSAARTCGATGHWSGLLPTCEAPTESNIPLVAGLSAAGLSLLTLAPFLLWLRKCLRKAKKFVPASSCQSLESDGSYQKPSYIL

CCOC(=O)CN
inactive: [1] | [2] | [3]

C=C(CC(=O)O)C(=O)O
inactive: [1] | [2] | [3]

CC1CC(O)CC(C)(C)C1 (stereo not drawn)
inactive: [1] | [4]

C=CC(=C)CCCC(C)(C)OC(C)=O
inactive: [1] | [4]

Cc1ccc(C)o1
inactive: [1] | [2] | [3]

CCCCCCCC(=O)OCCCCCC
inactive: [1] | [2] | [3]

c1ccc(CN(Cc2ccccc2)Cc2ccccc2)cc1
active: [2] 13.1 µM
inactive: [1] | [3]

CSc1c(Cl)c(Cl)c(Cl)c(Cl)c1Cl
active: [1] 27.3 µM | [2] 2.96 µM
inactive: [3]

C=CCOC(=O)CCCCCC
inactive: [1] | [2] | [3]

Cc1ccc2c(c1)C(=O)OC2=O
inactive: [1] | [2] | [3]

CCc1ncc(C)[nH]1
inactive: [1] | [4]

CCOC(=O)CCc1ccccc1
inactive: [1] | [2] | [3]

CC[N+](C)(CC)CC
inactive: [1] | [4]

Cc1ccc(S(N)(=O)=O)cc1
inactive: [1] | [4]

CC1C2CC(CC2C2CCCC(O)C2)C1(C)C (stereo not drawn)
inactive: [1] | [2] | [3]

O=C1CCCC=CCCCCCCCCCC1
inactive: [3]
active: [1] 24.4 µM | [2] 12.1 µM

CC(C)NCC(O)COc1ccc(CC(N)=O)cc1 (stereo not drawn)
inactive: [1] | [2] | [3]

CCCCCC(C=O)=Cc1ccccc1
active: [2] 73.8 µM | [5] 35.2 µM | [7] 31.5 µM | [8] 27.8 µM | [9] 36.6 µM | [10] 28.8 µM | [12] 33.1 µM | [13] 0.096 µM | [14] 37.8 µM | [15] 32.7 µM | [16] 34.1 µM | [19] 36.5 µM | [20] 31.3 µM
inactive: [1] | [6] | [11] | [17] | [18]

O=C(O)CCCCCCCCC(=O)O
inactive: [1] | [2] | [3]

C1CCOC1
inactive: [1] | [2] | [3]

CCCSc1ccc2nc(NC(=O)OC)[nH]c2c1
inactive: [1] | [2] | [3]

CCCCCCC(CO)CCCC (stereo not drawn)
active: [2] 54.8 µM
not listed: [3] | [4] | [14]
inactive: all other assays above

CCCCCCCCCCCC(=O)OC[C@@H](O)[C@H]1OC[C@H](O)[C@H]1O
inactive: [1] | [2] | [3]

ON=C1CCCCC1
inactive: [1] | [2] | [3]

N[C@@H](Cc1cc(I)c(Oc2cc(I)c(O)c(I)c2)c(I)c1)C(=O)O
inactive: [1] | [3]
active: [2] 69 µM

CC1(C)C2=CCCC(C)(C)[C@]23CC[C@H]1C3
active: [5] 32.8 µM | [7] 30.4 µM | [9] 29.1 µM | [10] 20 µM | [12] 30.4 µM | [14] 37.4 µM | [15] 20 µM
not listed: [3] | [4]
inactive: all other assays above

ClC(c1ccccc1)(c1ccccc1)c1ccccc1
inactive: [1] | [2] | [3]

CCOC(=O)COC(=O)c1cc(Oc2ccc(C(F)(F)F)cc2Cl)ccc1[N+](=O)[O-]
inactive: [1] | [4]

CC(=O)O[C@H]1C[C@@H]2CC[C@@]1(C)C2(C)C
inactive: [1] | [2] | [3]

CCOC(=O)c1ccc(N)cc1
inactive: [1] | [4] | [3]

C[Si]1(C)O[Si](C)(C)O[Si](C)(C)O1
inactive: [1] | [4] | [3]

OCC(O)c1ccccc1 (stereo not drawn)
inactive: [1] | [4] | [3]

C#CC(C)(O)CC(C)C (stereo not drawn)
inactive: [1] | [4] | [3]

CCC(C)c1cc([N+](=O)[O-])cc([N+](=O)[O-])c1OC(=O)OC(C)C (stereo not drawn)
inactive: [4] | [3]
active: [1] 32.6 µM | [5] 17.9 µM | [6] 25.4 µM | [7] 29.5 µM | [8] 5.06 µM | [9] 9.38 µM | [10] 34.1 µM | [11] 33.2 µM | [12] 14.1 µM | [13] 35.1 µM | [14] 12 µM | [15] 9.75 µM | [16] 13.9 µM | [17] 29.4 µM | [18] 20 µM | [19] 13 µM | [20] 9.93 µM

COC(=O)c1cccnc1
inactive: [1] | [4]

Cc1ncc[nH]1
inactive: [1] | [4]

CCCCCCCC(=O)OCC(O)CO (stereo not drawn)
inactive: [1] | [4]

CCCCCCCCCCCCCCN(CCO)CCO
inactive: [1] | [4] | [3]

OCC#CCO
inactive: [1] | [3]

CCOC(=O)CC(C)O (stereo not drawn)
inactive: [1] | [4] | [3]

COC(=O)C=C(C)CCC=C(C)C
inactive: [1] | [4] | [3]

CCCC(=O)c1ccccc1
inactive: [1] | [4] | [3]

Cc1ccc(N)c(S(=O)(=O)O)c1
inactive: [1] | [3]

From PubChem BioAssay (EPA / NIEHS)
